Broadly, the viability is a read-out of living cells in per cent, often relative to untreated cells.

Activity calls are given as the source filed them.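 The calls were made as follows, unless noted: active = normalized viability below 100% at a tested concentration; inactive = the rest.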

A short description of assay [1]: ovarian cancer cell viability with rucaparib, profiling panel, oncology-focused library, rucaparib conditional (AID 1508598). The following applies: patient-derived ovarian cancer cells, CellTiter-Glo viability, 144 h, stronger effect = lower value. (In general: In ATP-based viability assays light output follows the ATP content of the culture.)
Assay [2] in a line: kinase inhibitors against Plasmodium liver-stage infection, cell-based, known kinase inhibitor set, luminescence, hepatoma host viability (AID 624392; call rule not given here;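 also: infected cells incubated roughly two days before readout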). Particulars: Plasmodium liver stage in hepatoma cells, luciferase luminescence, concentration not given here; liver cell % of control: measured here: host liver cell viability; parasite % of control: stronger effect = lower value.
Assay [3] is described as follows: modulators of glucocorticoid suppression of NF-kB, cell-based, luciferase, IL-1B stimulus, dexamethasone (AID 624486; call rule not given here;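 as to percent of negative control (+Dex): 100% = mean signal of vehicle control wells on the plate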). Particulars: NF-kB luciferase reporter, IL-1B + dexamethasone, luminescence; percent of negative control (+Dex): actives lie on both sides, concentration not given here; z-score: measured here: IL-1B alone, no Dex. For orientation: Reporter assays use an easily measured gene product as a stand-in for the process of interest.

Assay [4] can be described thus: kinase inhibitors altering Pseudomonas killing of worms, whole organism (AID 651566; call rule not given here;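 also: tested at 14 µM; sign flipped so higher z means a lower ratio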). Particulars: C. elegans killed by P. aeruginosa, survival ratio.
Assay [5] can be described thus: activators of macrophage pro-inflammatory response, cell-based, murine, luminescence (AID 652131; call rule not given here). Particulars: murine macrophage pro-inflammatory reporter, stronger effect = higher value.
Assay [6] in a line: survival rescue of mitochondrial mutant cells in low glucose, primary screen, MELAS cybrids, Rieske KO mouse fibroblasts, CellTiter-Glo (AID 1508586;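 active = mean z-score across replicates of 1.96 or higher in either the MELAS or the Rieske mutant cell line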;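 also: z relative to plate mean and SD of compound and empty wells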).
Setting [7] is: at 0.000305 µM, OCI-C5x cells, with rucaparib 10 µM, 100% = cells with rucaparib alone.
The mark [8] stands for this setting: at 0.000305 µM, OCI-C5x cells, without rucaparib.
[9] abbreviates: at 0.000305 µM, OCI-P5x cells, with rucaparib 20 µM, 100% = cells with rucaparib alone.
The mark [10] stands for this setting: at 0.000305 µM, OCI-P5x cells, without rucaparib.
Setting [11] is: at 0.00122 µM, OCI-C5x cells, with rucaparib 10 µM, 100% = cells with rucaparib alone.
Where [12] appears, read: at 0.00122 µM, OCI-C5x cells, without rucaparib.
[13] abbreviates: at 0.00122 µM, OCI-P5x cells, with rucaparib 20 µM, 100% = cells with rucaparib alone.
[14] abbreviates: at 0.00122 µM, OCI-P5x cells, without rucaparib.
Where [15] appears, read: at 0.00488 µM, OCI-C5x cells, with rucaparib 10 µM, 100% = cells with rucaparib alone.
The mark [16] stands for this setting: at 0.00488 µM, OCI-C5x cells, without rucaparib.
Setting [17] is: at 0.00488 µM, OCI-P5x cells, with rucaparib 20 µM, 100% = cells with rucaparib alone.
The mark [18] stands for this setting: at 0.00488 µM, OCI-P5x cells, without rucaparib.
[19] abbreviates: at 0.0195 µM, OCI-C5x cells, with rucaparib 10 µM, 100% = cells with rucaparib alone.
The mark [20] stands for this setting: at 0.0195 µM, OCI-C5x cells, without rucaparib.
Where [21] appears, read: at 0.0195 µM, OCI-P5x cells, with rucaparib 20 µM, 100% = cells with rucaparib alone.
The mark [22] stands for this setting: at 0.0195 µM, OCI-P5x cells, without rucaparib.
[23] abbreviates: at 0.0781 µM, OCI-C5x cells, with rucaparib 10 µM, 100% = cells with rucaparib alone.
[24] abbreviates: at 0.0781 µM, OCI-C5x cells, without rucaparib.
The mark [25] stands for this setting: at 0.0781 µM, OCI-P5x cells, with rucaparib 20 µM, 100% = cells with rucaparib alone.
The mark [26] stands for this setting: at 0.0781 µM, OCI-P5x cells, without rucaparib.
Where [27] appears, read: at 0.313 µM, OCI-C5x cells, with rucaparib 10 µM, 100% = cells with rucaparib alone.
[28] abbreviates: at 0.313 µM, OCI-C5x cells, without rucaparib.
Where [29] appears, read: at 0.313 µM, OCI-P5x cells, with rucaparib 20 µM, 100% = cells with rucaparib alone.
[30] abbreviates: at 0.313 µM, OCI-P5x cells, without rucaparib.
[31] abbreviates: at 1.25 µM, OCI-C5x cells, with rucaparib 10 µM, 100% = cells with rucaparib alone.
The mark [32] stands for this setting: at 1.25 µM, OCI-C5x cells, without rucaparib.
Setting [33] is: at 1.25 µM, OCI-P5x cells, with rucaparib 20 µM, 100% = cells with rucaparib alone.
Where [34] appears, read: at 1.25 µM, OCI-P5x cells, without rucaparib.
Where [35] appears, read: at 5 µM, OCI-C5x cells, with rucaparib 10 µM, 100% = cells with rucaparib alone.
Setting [36] is: at 5 µM, OCI-C5x cells, without rucaparib.
Where [37] appears, read: at 5 µM, OCI-P5x cells, with rucaparib 20 µM, 100% = cells with rucaparib alone.
Where [38] appears, read: at 5 µM, OCI-P5x cells, without rucaparib.

On to `CC(C)(C(=O)NCC(F)(F)C(F)(F)F)C(=O)N[C@H]1C(=O)Nc2ccccc2-c2ccccc21`, for which the viability in assay [1] (setting [7]) was 111% (inactive); in assay [1] (setting [8]), 114% (inactive); in assay [1] (setting [9]), 103% (inactive); in assay [1] (setting [10]) it was 105% (inactive); in assay [1] (setting [11]) it was 106% (inactive); in assay [1] (setting [12]), 111% (inactive). In addition, the viability was 103% (inactive) in assay [1] (setting [13]); 104% (inactive) in assay [1] (setting [14]); 114% (inactive) in assay [1] (setting [15]); 117% (inactive) in assay [1] (setting [16]); 99.5% (active) in assay [1] (setting [17]); 94.4% (active) in assay [1] (setting [18]). The viability is 110% (inactive) in assay [1] (setting [19]); 117% (inactive) in assay [1] (setting [20]); 85.5% (active) in assay [1] (setting [21]); 90.2% (active) in assay [1] (setting [22]); 119% (inactive) in assay [1] (setting [23]); 119% (inactive) in assay [1] (setting [24]). Further, the viability in assay [1] (setting [25]) was 92% (active); in assay [1] (setting [26]), 91.6% (active); in assay [1] (setting [27]) it was 116% (inactive); in assay [1] (setting [28]), 107% (inactive); in assay [1] (setting [29]) it was 85.7% (active); in assay [1] (setting [30]), 85.2% (active). Further, the viability is 114% (inactive) in assay [1] (setting [31]); 113% (inactive) in assay [1] (setting [32]); 82.5% (active) in assay [1] (setting [33]); 82% (active) in assay [1] (setting [34]); 117% (inactive) in assay [1] (setting [35]); 108% (inactive) in assay [1] (setting [36]). In addition, the viability in assay [1] (setting [37]) was 72% (active); in assay [1] (setting [38]), 76.9% (active).

In the case of `O=C1[C@H](CC[C@H](O)c2ccc(F)cc2)[C@H](c2ccc(O)cc2)N1c1ccc(F)cc1`, the viability was 109% (inactive) in assay [1] (setting [7]); 121% (inactive) in assay [1] (setting [8]); 106% (inactive) in assay [1] (setting [9]); 117% (inactive) in assay [1] (setting [10]); 107% (inactive) in assay [1] (setting [11]); 117% (inactive) in assay [1] (setting [12]). For the same molecule, the viability was 107% (inactive) in assay [1] (setting [13]); 114% (inactive) in assay [1] (setting [14]); 111% (inactive) in assay [1] (setting [15]); 114% (inactive) in assay [1] (setting [16]); 101% (inactive) in assay [1] (setting [17]); 112% (inactive) in assay [1] (setting [18]). Besides, the viability in assay [1] (setting [19]) was 109% (inactive); in assay [1] (setting [20]), 118% (inactive); in assay [1] (setting [21]), 104% (inactive); in assay [1] (setting [22]) it was 106% (inactive); in assay [1] (setting [23]), 107% (inactive); in assay [1] (setting [24]) it was 108% (inactive). Further, the viability in assay [1] (setting [25]) was 98% (active); in assay [1] (setting [26]), 102% (inactive); in assay [1] (setting [27]), 111% (inactive); in assay [1] (setting [28]), 111% (inactive); in assay [1] (setting [29]), 94.9% (active); in assay [1] (setting [30]), 104% (inactive). Besides, the viability was 126% (inactive) in assay [1] (setting [31]); 111% (inactive) in assay [1] (setting [32]); 96.5% (active) in assay [1] (setting [33]); 96.4% (active) in assay [1] (setting [34]); 128% (inactive) in assay [1] (setting [35]); 103% (inactive) in assay [1] (setting [36]). For the same molecule, the viability in assay [1] (setting [37]) was 84.2% (active); in assay [1] (setting [38]), 94.6% (active).

Consider `CS(=O)(=O)CCNCc1coc(-c2ccc3ncnc(Nc4ccc(OCc5ccccc5)cc4)c3c2)c1`, for which the liver cell % of control in assay [2] was determined as 87.7%. In assay [2], the parasite % of control was 176% (inactive). Besides, the percent of negative control (+Dex) in assay [3] is 90% (inactive). Also, the z-score was -0.13 in assay [3]; -0.225 (inactive) in assay [4]; 2.75 (inactive) in assay [5]; -0.812 (inactive) in assay [6] (MELAS cybrid survival, CellTiter-Glo 48 h, stronger effect = higher value); -0.493 in assay [6] (Rieske KO mouse fibroblast survival, CellTiter-Glo 72 h).

(Values after PubChem BioAssay.)
